The text below walks through data of PubChem BioAssay AID720597 (Broad Institute, 2013).

Entries with a potency or affinity are not part of this list. Calls of active or inactive are those of the source.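 The calls were made as follows: active = fitted half-maximal dose no more than twice the top valid tested dose, for compounds that lower signal; inconclusive = fit invalid, or curve flat with activity between -70 and -30; inactive = potency past limit, curve flat within ±30, or signal increasing.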

For this assay, the target named is NAD-dependent protein deacylase sirtuin-5, mitochondrial (Homo sapiens) (UniProt Q9NXA8). The experiment in a line: SIRT5 deacylase inhibitors, dose response, biochemical, fluorescence imaging, cherry-pick, set 6 (AID 720597).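 Also: lower AMC signal can also come from blocking the trypsin step; 0% = median of neutral control wells and -100% = median of positive control wells.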 The following applies: Purified SirT5, succinyl-peptide-AMC/trypsin fluorescence; series mostly up to 15 µM; activity change, negative = inhibition: at the top concentration.
NAD-dependent protein deacylase sirtuin-5, mitochondrial (Homo sapiens), sequence (Q9NXA8 whole entry, looked up): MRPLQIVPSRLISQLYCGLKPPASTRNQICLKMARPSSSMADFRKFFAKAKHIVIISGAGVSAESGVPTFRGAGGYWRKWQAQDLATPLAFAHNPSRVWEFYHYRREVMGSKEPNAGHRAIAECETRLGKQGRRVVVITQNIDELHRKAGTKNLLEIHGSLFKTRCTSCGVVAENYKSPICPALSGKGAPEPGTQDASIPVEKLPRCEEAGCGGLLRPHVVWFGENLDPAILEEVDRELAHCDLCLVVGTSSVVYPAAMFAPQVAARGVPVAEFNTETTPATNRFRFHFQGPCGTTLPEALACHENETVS
As to `CC(=O)N(C)C[C@H]1Oc2ncc(-c3cccc(F)c3)cc2C(=O)N([C@@H](C)CO)C[C@H]1C`, the “activity change, negative = inhibition” value is 9.47% (inactive). For `COc1ccc(S(=O)(=O)Nc2ccc3c(c2)C(=O)N([C@H](C)CO)C[C@@H](C)[C@H](CN(C)S(=O)(=O)c2ccccc2)OCCCC[C@@H](C)O3)cc1` the value was -23.2% (inactive); for `C[C@H]1CN([C@@H](C)CO)C(=O)c2ccccc2-c2ccccc2CO[C@@H]1CN(C)Cc1ccc(C(F)(F)F)cc1`, 7.02% (inactive); for `O=C(C[C@@H]1C[C@H]2c3cc(NC(=O)C4CCC4)ccc3O[C@H]2[C@H](CO)O1)NCc1ccc(-c2ccccc2)cc1`, -5.14% (inactive).

As to `C[C@H](CO)N1C[C@H](C)[C@@H](CN(C)Cc2ccc(C(F)(F)F)cc2)OCCCC[C@H](C)Oc2ccc(NS(=O)(=O)c3cccs3)cc2C1=O`, the “activity change, negative = inhibition” value is -3.35% (inactive). For `C[C@@H](O)C#Cc1ccc([C@H]2[C@H](CO)N3CCCCN(CC4CC4)C[C@@H]23)cc1` the value was -7.08% (inactive); for `COc1ccc(S(=O)(=O)N(C)C[C@@H]2OCCCC[C@@H](C)Oc3ccc(NS(=O)(=O)c4ccc(C)cc4)cc3C(=O)N([C@@H](C)CO)C[C@@H]2C)cc1`, -14.6% (inactive). Then `C[C@@H]1CN([C@H](C)CO)S(=O)(=O)c2ccc(C#Cc3ccccn3)cc2O[C@@H]1CN(C)Cc1cccc(F)c1`, with -5.39% (inactive); and `COc1ccc(NC(=O)Nc2ccc3c(c2)C(=O)N([C@H](C)CO)C[C@H](C)[C@@H](CN(C)S(=O)(=O)c2cccs2)OCCCC[C@@H](C)O3)cc1`, with -4.68% (inactive); and `C[C@H](CO)N1C[C@H](C)[C@H](CN(C)S(=O)(=O)c2ccc(Cl)cc2)OCCCC[C@H](C)Oc2ccc(NS(=O)(=O)c3ccc(F)cc3)cc2C1=O`, with -7.61% (inactive). For `C[C@H]1CN([C@@H](C)CO)C(=O)c2ccccc2-c2ccccc2CO[C@@H]1CN(C)C(=O)Nc1ccccc1C(F)(F)F` the value was 7.56% (inactive). In the case of `Cn1cnc(S(=O)(=O)N[C@H]2CC[C@@H](CC(=O)Nc3ccccc3)O[C@@H]2CO)c1`, the “activity change, negative = inhibition” value was 17% (inactive).

`C[C@@H]1CN([C@@H](C)CO)C(=O)c2cccc(NC(=O)c3ccc(-c4nccs4)cc3)c2O[C@@H]1CN(C)Cc1ccc(C(F)(F)F)cc1`: the “activity change, negative = inhibition” value was -0.017% [at 7.5 µM] (inactive). For `O=C(C[C@H]1CC[C@H]2[C@@H](COC[C@@H](O)CN2S(=O)(=O)c2cccc(Cl)c2)O1)Nc1ccc(-c2ccccc2)cc1` the value was 25.5% (inactive); for `C[C@@H]1CN([C@H](C)CO)S(=O)(=O)c2ccc(-c3cccc(F)c3)cc2O[C@@H]1CN(C)S(=O)(=O)c1ccc(F)cc1`, -13.2% (inactive). Then `CC(=O)N1[C@H](CO)[C@H](c2ccc(-c3ccncc3)cc2)[C@@H]1CNC(=O)CC1CC1`, with -8.06% (inactive). Then `OC[C@H]1[C@@H](c2ccc(-c3cccc(F)c3)cc2)[C@H]2CN(CCC(F)(F)F)CCCCN21`, with 23% (inactive).

Take `C[C@@H]1CN([C@@H](C)CO)C(=O)Cc2cc(NC(=O)CCCCCC(=O)Nc3ccccc3N)ccc2O[C@@H]1CN(C)Cc1ccc(Oc2ccccc2)cc1`: the “activity change, negative = inhibition” value was 0.657% (inactive). Turning to `Cc1ccc(S(=O)(=O)N(C)C[C@H]2OCCCC[C@H](C)Oc3ccc(NS(=O)(=O)c4ccc(Cl)cc4)cc3C(=O)N([C@H](C)CO)C[C@@H]2C)cc1`, the “activity change, negative = inhibition” value is -9.84% (inactive). With `O=C(NCC[C@@H]1CC[C@@H](NC(=O)C2CC2)[C@H](CO)O1)c1cc(Cl)cc(Cl)c1`, the “activity change, negative = inhibition” value was 19.4% (inactive).

In the case of `C[C@@H]1CN([C@@H](C)CO)C(=O)c2c(c3ccccc3n2C)-c2ccccc2CO[C@@H]1CN(C)Cc1cccc2c1OCCCO2`, the “activity change, negative = inhibition” value was -11.8% (inactive). For `C=CCOC(=O)[C@@H]1[C@H]2C(=O)O[C@H](c3ccccc3)[C@H](c3ccccc3)N2[C@H](c2ccc(OCCOC(=O)[C@@H]3C[C@@H]4C(=O)N[C@@H](Cc5ccccc5)C(=O)N4[C@@H]3c3ccc(O)cc3)cc2)[C@@]12C(=O)Nc1ccc(I)cc12` the value was 12% (inactive). Regarding `COc1ccc(NC(=O)N(C)C[C@@H]2Oc3cc(C#CCC(C)C)ccc3S(=O)(=O)N([C@@H](C)CO)C[C@H]2C)cc1`, the “activity change, negative = inhibition” value is 1.47% (inactive). For `CC(C)CC#Cc1cnc2c(c1)C(=O)N([C@H](C)CO)C[C@H](C)[C@H](CN(C)CC1CCOCC1)O2` the value was -7.96% (inactive); for `Cc1ccccc1-c1ccc2c(c1)O[C@@H](CN(C)C(=O)Nc1ccc(F)cc1)[C@@H](C)CN([C@@H](C)CO)S2(=O)=O`, 8.23% (inactive). Consider `C[C@@H]1CN([C@H](C)CO)C(=O)c2cc(NS(=O)(=O)c3ccccc3)ccc2O[C@@H](C)CCCCO[C@H]1CN(C)Cc1ccc(C(F)(F)F)cc1`, for which the “activity change, negative = inhibition” value was 7.22% (inactive).

Turning to `COc1ccc(S(=O)(=O)Nc2ccc3c(c2)C(=O)N([C@H](C)CO)C[C@H](C)[C@H](CN(C)Cc2ccc(C(F)(F)F)cc2)OCCCC[C@@H](C)O3)cc1`, the “activity change, negative = inhibition” value was 6.62% [at 16 µM] (inactive).
